Only some compounds are listed: those with a hit (about 6.2% of all), similar ones and a draw of the others.
ATXN viability – cell viability loss in ATXN counter-screen; 400,000 tested, 0.49% active; Potency, µM (highest dose often 56.7 µM), actives largely listed as cytotoxic; S2 cells (HEK-293 line with an ATXN2-luciferase reporter) viability, CellTiter-Fluor protease fluorescence, 24 h; AID 651635; also: nearly all actives have a fitted effect of over 40% in size
ATXN2 expr inh – inhibitors of ATXN2 expression. HEK-293 ATXN2-luciferase reporter, luminescence, 24 h. Potency, µM (series often up to 57 µM), hits mostly inhibitors. 360,000 tested, 0.72% active. AID 1745845; also: nearly all actives have a fitted effect of over 55% in size
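ATXN2-luciferase reporter cells (luciferase flanked by upstream and downstream ATXN2 gene portions) were treated 24 h at 37 °C with compounds at up to 57 uM. SteadyGlo luminescence gave expression; GF-AFC fluorescence gave viability.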
HT1080 IDH1KD tx – HT-1080 IDH1 knockdown cell toxicity (counter line) | HT-1080 IDH1 knockdown viability, ATP luminescence, 48 h | Potency, µM (top dose mostly 46.1 µM), usual class: cytotoxic | 360,000 tested, 2% active
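Knockdown cells (IDH1KD HT-1080) received compounds 2 h after plating at 750 cells/well and were kept 48 h at 37 °C in 5% FBS RPMI. A CellTiter-Glo luminescence read gave % activity for curve fitting.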
HT1080-NT tox – kills 2HG-producing HT-1080-NT fibrosarcoma cells; Potency, µM (series often up to 46.1 µM), actives largely listed as cytotoxic; HT-1080-NT fibrosarcoma viability, CellTiter-Glo ATP luminescence, 48 h; 360,000 tested, 1.6% active;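 also: NT is the 2HG producing partner of a matched IDH1 knockdown line; nearly all actives have a fitted effect of over 55% in size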
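Toxicity toward the 2HG-producing NT line was scored as %Activity, normalised to DMSO and no-cell wells, from CellTiter-Glo luminescence after 48 hours' treatment.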
KB-3-1 cytotox – KB-3-1 parental cell cytotoxicity; KB-3-1 viability, CellTiter-Glo ATP luminescence, 72 h; Potency, µM (titrated, usually from 46.1 µM), usual class: cytotoxic; 400,000 tested, 1.4% active; AID 1347075; also: nearly all actives have a fitted effect of over 60% in size
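Cytotoxicity measured as CellTiter-Glo luminescence after 72 h at 37 C. Compound titrations were pinned onto drug-naive KB-3-1 parental adenocarcinoma cells grown in DMEM with 10% FBS, and normalized data fitted to concentration-response curves.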
KB-V1 MDR tox – KB-V1 MDR subline cytotoxicity. KB-V1 MDR cells viability, CellTiter-Glo, 72 h. Potency, µM (titrated, usually from 46.1 µM), hits mostly cytotoxic. 400,000 tested, 3.4% active. AID 1347076; also: nearly all actives have a fitted effect of over 60% in size
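KB-V1 MDR subline cells in DMEM (phenol-red free, 10% FBS) exposed to compounds in qHTS concentration series for 72 h at 37 degrees C. Viability read by CellTiter-Glo luminescence; concentration-effect curves fitted after normalization and correction.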
Large screens that a line does not name were inactive. Calls follow the shape of the dose curve; as a rule, active = well fitted curve in the direction sought with a large enough effect; inconclusive = small, poorly fitted or top-dose-only effect, or another doubt; inactive = no such curve, though single readings can be large; an effect the other way counts as inactive or inconclusive.

CC(=N)c1c(O)c2ccccc2oc1=O	none
O=C(Nc1ccc(S(=O)(=O)NC2=NCCCCC2)cc1)c1cccs1	none (no result: ATXN2 expr inh)
Cc1ccccc1S(=O)(=O)Nc1nc2ccccc2nc1Cl	none
O=c1c2ccccc2sn1-c1ccc(Cl)c(S(=O)(=O)N2CCOCC2)c1	KB-V1 MDR tox inconclusive (no result: ATXN viability, ATXN2 expr inh, HT1080 IDH1KD tx, HT1080-NT tox)
N/C(Cc1ccc([N+](=O)[O-])cc1)=N\OC(=O)C(c1ccccc1)c1ccccc1	ATXN2 expr inh inconclusive, HT1080 IDH1KD tx inconclusive, HT1080-NT tox 18µM (no result: ATXN viability)
O=C(C[n+]1cccc2cc(Cl)ccc21)c1cccc([N+](=O)[O-])c1	KB-V1 MDR tox inconclusive (no result: ATXN viability, ATXN2 expr inh, HT1080 IDH1KD tx, HT1080-NT tox)
COc1cccc(CNC(=O)c2ccc3oc(=O)n(Cc4ccccc4)c3c2)c1	ATXN viability inconclusive (no result: HT1080 IDH1KD tx, HT1080-NT tox)
O=C(COc1ccccc1)N(Cc1cccnc1)c1nc2c(F)cccc2s1	none (no result: ATXN viability, ATXN2 expr inh, HT1080 IDH1KD tx, HT1080-NT tox)
CN(C)CCN1C(=O)c2cccc3cc([N+](=O)[O-])cc(c23)C1=O	ATXN viability inconclusive, ATXN2 expr inh inconclusive, HT1080 IDH1KD tx 13µM, HT1080-NT tox 10.3µM, KB-3-1 cytotox 8.2µM, KB-V1 MDR tox 2.59µM
Cc1ccc(C)c2[nH]c(=O)c(CN(CC3CCCO3)C(=O)NC3CCCCC3)cc12 (centres undefined)	HT1080-NT tox inconclusive, KB-V1 MDR tox 14.6µM
Cc1ccccc1Cn1c(C)c(CNCc2ccccc2)c(C(=O)O)c1C	ATXN viability inconclusive (no result: HT1080 IDH1KD tx, HT1080-NT tox)
O=C1c2ccccc2C(=O)N1CCCc1nc2ccccc2c(=O)n1Cc1ccco1	KB-V1 MDR tox inconclusive
Oc1cccc(C(O)CNCc2ccc(-c3ccccc3)cc2)c1 (centres undefined)	ATXN viability inconclusive, ATXN2 expr inh inconclusive, HT1080 IDH1KD tx 21µM, HT1080-NT tox 16µM, KB-3-1 cytotox inconclusive, KB-V1 MDR tox inconclusive
O=C(Nc1ccc2nc(-c3cccnc3)[nH]c2c1)C12CC3CC(CC(C3)C1)C2	ATXN viability inconclusive, HT1080 IDH1KD tx 18µM, HT1080-NT tox 13µM, KB-3-1 cytotox 11µM, KB-V1 MDR tox inconclusive
O=C(CCCCCCCCC#CI)Oc1ccccc1	none (no result: HT1080 IDH1KD tx, HT1080-NT tox, KB-3-1 cytotox, KB-V1 MDR tox)
Cc1cc2cc(CN(CC3CCCO3)C(=S)Nc3ccccc3)c(=O)[nH]c2cc1C (centres undefined)	ATXN viability inconclusive, HT1080 IDH1KD tx inconclusive, HT1080-NT tox 11.6µM, KB-3-1 cytotox 7.31µM
COc1ccc(-c2ncncc2-c2csc(C)n2)c(O)c1OC	none
CC(=O)c1ccc(-c2cnc3c(NC=O)cc(-c4cnn(C)c4)cn23)cc1	HT1080 IDH1KD tx inconclusive, HT1080-NT tox inconclusive, KB-3-1 cytotox inconclusive, KB-V1 MDR tox inconclusive
Cc1ccc2c(c1)N(CC(=O)NC1CCCc3ccccc31)C(=O)CO2 (centres undefined)	KB-V1 MDR tox 16µM
O=C(Nc1ccccc1)c1cc(C2CCCN(C(=O)CCc3ccccc3)C2)on1 (centres undefined)	none
CCN(C(=O)Cn1c(C(=O)OC)cc2oc3ccccc3c21)c1cccc(C)c1	ATXN2 expr inh inconclusive (no result: HT1080 IDH1KD tx, HT1080-NT tox)
CCc1ccc(OCC(=O)Nc2ccncc2)c(Br)c1	ATXN viability inconclusive, HT1080 IDH1KD tx inconclusive, HT1080-NT tox inconclusive, KB-3-1 cytotox inconclusive, KB-V1 MDR tox 9.2µM
COc1ccc(CCc2cc(OC)c(OC)c(OC)c2)cc1	HT1080 IDH1KD tx inconclusive, HT1080-NT tox 1.6µM, KB-3-1 cytotox 0.52µM, KB-V1 MDR tox 2.6µM
CC1(C)CCc2cc(-c3ccn(S(=O)(=O)c4ccccc4Cl)n3)ccc2O1	KB-V1 MDR tox inconclusive
COc1cccc(N=Nc2ccc(O)c3ncccc23)c1	ATXN viability 16µM, ATXN2 expr inh inconclusive, HT1080 IDH1KD tx inconclusive, HT1080-NT tox inconclusive, KB-3-1 cytotox 4.6µM
O=C(Nc1cnccn1)c1ccncc1	none
